Screen size: about 330,000 compounds; about 2,600 (0.79%) were called active.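 The calls were made as follows: active = mean ATP rescue above about 67%, or every replicate alone reaching that limit (limit read from the data, passing the limit was not always enough); inconclusive = no clear call, values can overlap the other calls; inactive = mean under the limit and some replicate under it.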 The sample as a whole holds a higher share of actives than the screen did.

The assay is described as follows: protection of differentiated C2C12 cells from simvastatin – single point, plate reader, primary screen (AID 602340).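 Also: myotubes were challenged with 10 µM simvastatin during compound exposure.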 To be noted: C2C12 myotubes + simvastatin, ATP luminescence, 48 h; at 7.49 µM; hits give high values; scaled: DMSO 0, geranylgeraniol control 100.
`CC(C)(C)OC(=O)N[C@H](C(=O)OC(C)(C)C)c1ccc(Br)cc1`: the rescue of ATP level is -4.69% (inactive).
Regarding `Cc1cccc(-c2ccc([C@@H]3[C@H](CO)N4CCCCN(C(=O)c5ccc6c(c5)OCO6)C[C@@H]34)cc2)c1`, the rescue of ATP level is -11.7% (inactive).
Regarding `COc1ccc(S(=O)(=O)N(C)C[C@H]2Oc3c(NC(=O)C4CCOCC4)cccc3C(=O)N([C@@H](C)CO)C[C@@H]2C)cc1`, the rescue of ATP level was -29.4% (inactive).
With `Cc1ccnc(NC(=O)CCNS(=O)(=O)c2ccc(C)c(C)c2)c1` the figure was 0.26% (inactive).
To `C[C@H]1CN([C@@H](C)CO)C(=O)CCCn2nncc2CO[C@H]1CN(C)Cc1cccc(C(=O)O)c1` belongs -4.85% (inactive).
To `Cc1[nH]c(=O)c(C(=O)/C=C/c2ccccc2)c2c1CCCC2` belongs 165% (active).
Consider `C[C@H]1CN([C@@H](C)CO)S(=O)(=O)c2ccc(C#CC3CCCC3)cc2O[C@@H]1CN(C)C(=O)c1cccc(F)c1`, for which the rescue of ATP level was -41% (inactive).
With `C[C@H]1CN([C@@H](C)CO)C(=O)Cc2cc(NC(=O)CCCN(C)C)ccc2O[C@@H]1CN(C)Cc1ccc(-c2ccccc2)cc1` the figure was 17.6% (inactive).
Regarding `CC(C)NC(=O)NC(=O)COC(=O)c1ccc(NC(=O)CC#N)cc1`, the rescue of ATP level is 113% (active).
Consider `CCS(=O)(=O)N1CCC(C(=O)N2CCN(c3ccccc3)CC2)CC1`, for which the rescue of ATP level is 2.16% (inactive).
As for `CO[C@H]1CN(C)C(=O)c2ccc(NC(C)=O)cc2OC[C@H](C)N(C(=O)c2ccccc2)C[C@H]1C`, the rescue of ATP level is 3.84% (inactive).
As to `CO[C@H]1CN(C)C(=O)c2ccc(NC(=O)C3CC3)cc2OC[C@H](C)N(CCc2ccccc2)C[C@H]1C`, the rescue of ATP level is 15.6% (inactive).
For the compound `Cc1cc(NC(=O)c2cc(-c3cccs3)on2)nn1Cc1ccc(Cl)cc1`, the rescue of ATP level was 143% (active).
With `Cc1ccc(NC(=O)C(=O)NCc2ccco2)c(C)c1` the figure was 9.27% (inactive); with `CO[C@@H]1CN(C)C(=O)c2ccc(NC(=O)NC(C)C)cc2OC[C@H](C)N(Cc2ccc(-c3ccccn3)cc2)C[C@H]1C`, 16.4% (inactive).
With `CC(=N\NC(=O)c1cc(Br)ccc1O)/C(=N/O)C(=O)Nc1ccccc1` the figure was -1.86% (inactive).
Regarding `O=C(O)CC(c1ccccc1)n1cnnn1` (configuration not stated), the rescue of ATP level is 86% (active).
With `Cc1cc(NCc2ccco2)n2c(nc3ccccc32)c1C#N` the figure was -35.7% (inactive).
As for `OCCCNC(c1ccccc1)c1ccc(O)cc1` (configuration not stated), the rescue of ATP level is 116% (active).
For the compound `Cc1ccc(S(=O)(=O)N(C)CC(=O)NC2CCCC2)cc1`, the rescue of ATP level is 96.1% (active).
With `COc1ccc(NC(=O)CNC(=O)Cc2ccccc2)cc1OC` the figure was -3.67% (inactive); with `COCC(=O)Nc1ccc2c(c1)OC[C@H](C)N(C(=O)c1cnccn1)C[C@@H](C)[C@H](OC)CN(C)C2=O`, 3.92% (inactive).
Regarding `COC(=O)C[C@H]1CC[C@H](NC(=O)Nc2ccc(C(F)(F)F)cc2)[C@H](CO)O1`, the rescue of ATP level is -6.07% (inactive).
With `COc1ccc(CN(C)C[C@H]2OCc3cn(nn3)CCCC(=O)N([C@@H](C)CO)C[C@@H]2C)cc1` the figure was 11.6% (inactive).
With `C[C@H]1CN([C@@H](C)CO)C(=O)c2cccc(NC(=O)Nc3ccc(C(F)(F)F)cc3)c2O[C@H]1CN(C)C(=O)NC1CCCCC1` the figure was -25.5% (inactive); with `N#CCC(=O)Nc1ccc(C(=O)OCC(=O)Nc2sc3c(c2C#N)CCCC3)cc1`, 4.12% (inactive); with `CC1=CC(=O)C=CC1(C)C(Cl)(Cl)Cl` (configuration not stated), 112% (active).
To `C[C@@H]1CN([C@@H](C)CO)C(=O)c2cc(C#CC3CC3)cnc2O[C@@H]1CN(C)C(=O)Cc1ccccn1` belongs 13.5% (inactive); to `C[C@H](NC(=O)C[C@@H]1CC[C@@H](NC(=O)Cc2ccccn2)[C@@H](CO)O1)c1ccccc1`, 1.25% (inactive).
For `C[C@H]1CN([C@@H](C)CO)C(=O)c2cc(-c3cccc(C(=O)N(C)C)c3)cnc2O[C@H]1CN(C)S(=O)(=O)c1ccccc1`, the rescue of ATP level is -7.9% (inactive).
For the compound `NC(=O)c1ncc(C(F)(F)F)cc1Oc1ccc(F)cc1`, the rescue of ATP level was 162% (active).
`CC(=NNC(=O)c1ccc2nc[nH]c2c1)c1ccc(Br)cc1`: the rescue of ATP level was -6.54% (inactive).
With `CN1CCCCN2[C@H](CO)[C@H](c3ccc(-c4ccc(F)cc4)cc3)[C@@H]2C1` the figure was 1.44% (inactive).
To `COc1cc(C2C(C(=O)c3sc(C)nc3C)=C(O)C(=O)N2CCN(C)C)cc(OC)c1OC` (configuration not stated) belongs 116% (active).
`CC(C)CC#Cc1cnc2c(c1)C(=O)N([C@@H](C)CO)C[C@H](C)[C@@H](CN(C)S(=O)(=O)c1cn(C)cn1)O2`: the rescue of ATP level is -12.3% (inactive).
With `CCC(=O)Nc1ccc2nn(-c3ccc(F)cc3)nc2c1` the figure was -5.86% (inactive); with `CCc1ccc(CNC(=O)C2CCCN(c3nc4ccccc4o3)C2)cc1` (configuration not stated), 28.3% (inactive).
To `CC(C)NC(=O)N(C)C[C@@H]1Oc2ncc(-c3ccc(C(=O)N(C)C)cc3)cc2C(=O)N([C@H](C)CO)C[C@H]1C` belongs -0.478% (inactive); to `C[C@@H]1CCCCO[C@@H](CN(C)Cc2ccc(Cl)c(Cl)c2)[C@H](C)CN([C@@H](C)CO)C(=O)c2cc(NS(C)(=O)=O)ccc2O1`, 98% (active).
Consider `COc1ccc(NC(=O)c2cc(-c3cc(OC)c(OC)c(OC)c3)nc3ccccc23)c(OC)c1`, for which the rescue of ATP level is -9.57% (inactive).
To `CO[C@H]1CN(C)C(=O)c2cc(NC(=O)c3ccc4c(c3)OCO4)ccc2OC[C@@H](C)N(CCC(F)(F)F)C[C@H]1C` belongs 6.03% (inactive).
With `CCOc1ccc(NC(=O)c2ccc(NC(=O)COC(=O)c3ccc(NC(=O)CC#N)cc3)cc2)cc1` the figure was -8.99% (inactive); with `CCN1C(=O)N[C@@H](c2ccccc2)C(C(=O)OC)=C1C`, -1.21% (inactive).
On to `CC(C)(C)c1cc(C(=O)NCc2cccnc2)ccn1`, for which the rescue of ATP level is -8.85% (inactive).
With `C[C@H](CO)N1C[C@H](C)[C@H](CN(C)C(=O)Nc2cccc3ccccc23)OCCCC[C@H](C)Oc2ccc(NC(=O)Nc3ccc4c(c3)OCO4)cc2C1=O` the figure was 90.3% (active); with `CCOC(=O)c1cc2ccccc2n1CC(=O)c1ccccc1`, 14.7% (inactive).
With `Cc1ccc(SCC(=O)NC(=O)NCc2ccco2)c(C)c1` the figure was 95.8% (active).

Values taken from PubChem BioAssay AID602340 (Broad Institute, 2012).
